This is a sample that favours compounds with a hit; in the whole collection about 4.9% have one here.
Mdm2-MdmX inh: inhibitors of human Mdm2-MdmX association, primary screen, cell-based, luminescence, split luciferase, SaOS-2, uHTS | SaOS-2 split-luciferase Mdm2/MdmX complementation | inhibition, % at 8 µM | 330,000 tested, 3% active | AID 485346, 2010;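 active = inhibition of at least 50% at 8 µM in the primary screen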
PP5 inh: PP5 phosphatase inhibitors, primary screen, biochemical, fluorescence; Serine/threonine-protein phosphatase 5 (Homo sapiens), P53041; purified PP5c, OMFP substrate fluorescence; inhibition, % at 6.7 µM; 320,000 tested, 0.18% active;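 active = inhibition above the campaign's mean inhibition across all tested compounds plus 3 SD, cut at about 9.5% in these data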;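 also: 0% = DMSO only and 100% = 100 µM cantharidin control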
Calb FLC: C. albicans growth inhibition with fluconazole, primary screen, CaCi-2 strain, Alamar Blue fluorescence. C. albicans CaCi-2 (fluconazole-resistant clinical isolate) + fluconazole, 48 h. growth inhibition, % (no concentration beside the values). 300,000 tested, 0.57% active;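 active = growth inhibition above about 58% in most replicates, limit read from the data, passing the limit was not always enough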;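 also: all wells also contain fluconazole at 8 µg/ml as a sub-toxic cotreatment; 0% = median of DMSO wells and 100% = median of geldanamycin control wells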
PP1 inh: PP1-alpha phosphatase inhibitors, primary screen, counter-screen for PP5 inhibitor project, biochemical, fluorescence, OMFP substrate, single point | Serine/threonine-protein phosphatase PP1-alpha catalytic subunit (Homo sapiens), P62136 | purified PP1alpha | inhibition, % at 6.7 µM | 320,000 tested, 0.9% active | AID 2235, 2010;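 active = inhibition above the mean inhibition of all tested compounds plus 3 SD, computed separately for each screening campaign, cut at about 15% in these data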
Target sequence (P62136 whole entry, looked up): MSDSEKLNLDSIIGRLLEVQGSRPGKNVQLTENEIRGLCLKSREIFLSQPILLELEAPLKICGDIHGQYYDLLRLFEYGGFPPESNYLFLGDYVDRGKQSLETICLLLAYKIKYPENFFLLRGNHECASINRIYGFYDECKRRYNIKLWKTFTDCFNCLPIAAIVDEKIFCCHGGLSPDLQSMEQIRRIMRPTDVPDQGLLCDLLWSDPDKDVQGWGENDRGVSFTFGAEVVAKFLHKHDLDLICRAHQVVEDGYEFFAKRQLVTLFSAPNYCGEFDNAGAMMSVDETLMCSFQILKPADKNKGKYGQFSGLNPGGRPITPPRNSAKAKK
CSC inhib: cancer stem cell viability inhibitors, primary screen, luminescence; AID 2717, 2010; cancer stem cell-like cells viability; 300,000 tested, 1.1% active; inhibition, % at 7.5 µM; in the data active = inhibition above about 75%; tested in HMLE shEcad cells
Beta apoptosis: inhibitors of cytokine-induced beta cell apoptosis, primary screen, luminescence; INS-1E cytokine-induced death, ATP luminescence, 48 h; percent of positive-control rescue, neutral wells zero; protection from apoptosis, % (test concentration not listed); 300,000 tested, 0.8% active;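 active = Every replicate reaches about 75%, or at least half do and their mean reaches it too, limit read from the data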;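 also: 0% = cytokine-treated negative control wells and 100% = positive control rescue; higher means more ATP so stronger rescue from cytokine killing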
Mdm2 MdmX conf: Mdm2-MdmX complex disruptors, retested hits, confirmation, luminescence, single concentration. shares compounds with Mdm2-MdmX inh. Mdm2-MdmX binding, luminescent assay. inhibition, % at 8 µM. 10,000 tested, 55% active. AID 489028, 2010; in the data active = inhibition above about 40%
Full FLuc ctr: full-length luciferase signal inhibition, confirmation, counter-screen for Mdm2/MdmX interaction inhibitor project, cell-based, single concentration, SaOS-2 | shares compounds with Mdm2-MdmX inh | SaOS-2 full-length luciferase counterscreen, luminescence | inhibition, % at 8 µM | 6,200 tested, 77% active;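 active = mean inhibition at 8 µM reaching about 37%, which flags the compound as non-specific, limit read from the data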;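 also: p53-null SaOS-2 cells with luciferase driven by a doxycycline-inducible promoter; compound on cells about two nights before reading with doxycycline added after day one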
The depositor's hits bear a star.

Screening COc1ccc(N=Cc2cc3c(cc2O)OC(N)=C(C#N)C3c2ccccc2)cc1 (stereo not drawn) returned Mdm2-MdmX inh 28, PP5 inh 2, Calb FLC 13, PP1 inh -1, CSC inhib 12 and Beta apoptosis -1.
Screening COc1cc2c(cc1OC)C(Cc1ccc(O)c(Oc3ccc(C[C@H]4c5cc(OC)c(OC)cc5CCN4C)cc3)c1)N(C)CC2 (stereo partly drawn) returned Mdm2-MdmX inh 72*, CSC inhib 17, Beta apoptosis -7 and Mdm2 MdmX conf 29.
`Fc1ccccc1/C=N/NC(=S)Nc1ccc(Cl)cc1Cl` gave Mdm2-MdmX inh 80*, PP5 inh 1, Calb FLC 36, PP1 inh 13, CSC inhib 64, Beta apoptosis 13, Mdm2 MdmX conf 72* and Full FLuc ctr 90*.
`O=C(Nc1cccnc1)C1CCC(CNS(=O)(=O)c2cccc3nsnc23)CC1` (stereo not drawn) gave Mdm2-MdmX inh 6, PP5 inh -1, Calb FLC -11, PP1 inh 1, CSC inhib -8 and Beta apoptosis -2.
For Cc1ccc(Cl)cc1NC(=O)C1CCCN(S(C)(=O)=O)C1 (stereo not drawn) the results were Mdm2-MdmX inh 11, PP5 inh 1, Calb FLC -8, PP1 inh -1, CSC inhib -18 and Beta apoptosis 0.
For O=C(Nc1ccc(-c2csc(Nc3cccc(C(F)(F)F)c3)n2)cc1)c1ccccc1 the results were Mdm2-MdmX inh 63*, PP5 inh 6, Calb FLC -10, PP1 inh 1, CSC inhib 136*, Beta apoptosis 14, Mdm2 MdmX conf 37 and Full FLuc ctr 78*.
Screening Cc1ccc(CS(=O)(=O)c2ncc(Cl)c(C(=O)Nc3nnc(C(C)C)s3)n2)cc1 returned Mdm2-MdmX inh 96*, PP5 inh 3, Calb FLC -4, PP1 inh -1, CSC inhib 111*, Beta apoptosis -7, Mdm2 MdmX conf 38 and Full FLuc ctr 0.
COc1ccccc1CCNCc1ccc(OC)c(OCc2ccccc2)c1 was read as Mdm2-MdmX inh 39, PP5 inh 2, Calb FLC -4, PP1 inh 4, CSC inhib -3 and Beta apoptosis 45.
For COc1ccc2sc(-c3ccc(N(C)C)cc3)c(C#Cc3cncn3C)c2c1 the results were Mdm2-MdmX inh 74*, CSC inhib 104*, Beta apoptosis 8 and Mdm2 MdmX conf 28.
For Cc1cc(NCCCn2ccnc2)n2ncc(-c3ccccc3)c2n1 the results were Mdm2-MdmX inh 74*, PP5 inh 0, PP1 inh 3, CSC inhib 1, Beta apoptosis 2, Mdm2 MdmX conf 70* and Full FLuc ctr 134*.
For C[C@@H]1CN([C@H](C)CO)C(=O)c2cc(NC(=O)Cc3ccccc3)ccc2O[C@H]1CN(C)Cc1ccc(Oc2ccccc2)cc1 the results were Mdm2-MdmX inh 73*, CSC inhib 66, Beta apoptosis 16 and Mdm2 MdmX conf 26.
Screening Cc1cc(N2C(=O)C(O)=C(C(=O)c3ccco3)C2c2cccc(Cl)c2)no1 (stereo not drawn) returned Mdm2-MdmX inh 4, PP5 inh -2, Calb FLC 35, PP1 inh 8, CSC inhib -6 and Beta apoptosis 6.
For O=C(C[C@H]1C[C@H](C(=O)N2CCOCC2)[C@@]2(CCC3CCCC3)c3[nH]c4ccc(Cl)cc4c3CCN2C1=O)NCC12CC3CC(CC(C3)C1)C2 the results were Mdm2-MdmX inh 84*, Mdm2 MdmX conf 70* and Full FLuc ctr 21.
Cc1ccc2nc(Nc3nc(-c4ccccc4)cc(=O)[nH]3)nc(C)c2c1 was read as Mdm2-MdmX inh 35, PP5 inh 1, Calb FLC 3, PP1 inh 1, CSC inhib -6 and Beta apoptosis -1.
For CCOC(=O)c1ccc(NC(=O)c2cccc(S(=O)(=O)N3c4ccccc4CC3C)c2)s1 (stereo not drawn) the results were Mdm2-MdmX inh 57*, PP5 inh 5, Calb FLC inconclusive, PP1 inh 2, CSC inhib 47, Beta apoptosis 36 and Mdm2 MdmX conf 33.
`CCn1c2ccccc2c2cc(NC(=O)c3ccc(C)c([N+](=O)[O-])c3)ccc21` gave Mdm2-MdmX inh 40, PP5 inh 3, Calb FLC -1, PP1 inh 0, CSC inhib -3 and Beta apoptosis 36.
CCCN(CC(=O)Nc1ccccc1C)C(=O)c1ccc2c(c1)S(=O)(=O)N=C1CCCCCN12 was read as Mdm2-MdmX inh 2, PP5 inh 0, PP1 inh -5, CSC inhib -12 and Beta apoptosis -3.
`CC1(C)C2CCC1(C)C1(C2)NC(=O)c2ccccc2O1` (stereo not drawn) gave Mdm2-MdmX inh 16, PP5 inh 2, Calb FLC -3, PP1 inh 2, CSC inhib 40 and Beta apoptosis -3.
Screening Oc1nc(Nc2ccc(Cl)cc2Cl)sc1/C=C1\C=Nc2ccccc21 returned Mdm2-MdmX inh 86*, PP5 inh 9, Calb FLC -10, PP1 inh -2, CSC inhib 0 and Mdm2 MdmX conf 34.
Screening CCOC(=O)c1sc(NC(=O)Nc2cccc(Cl)c2)cc1C returned Mdm2-MdmX inh 78*, PP5 inh 1, Calb FLC -10, PP1 inh 6, CSC inhib -5, Beta apoptosis 101*, Mdm2 MdmX conf 71* and Full FLuc ctr 34.
CCN(CC)S(=O)(=O)c1ccc(N2CCOCC2)c(NC(=O)c2ccc(F)cc2)c1 was read as Mdm2-MdmX inh 6, PP5 inh 1, Calb FLC 10, PP1 inh 0, CSC inhib 7 and Beta apoptosis 3.
COc1cc(NC(=O)N[C@@H](Cc2c[nH]c3ccccc23)C(=O)O)c(C(=O)O)cc1OC was read as Mdm2-MdmX inh 11, Calb FLC 4, CSC inhib -2 and Beta apoptosis -7.
`CCOc1ccc(N(CC(=O)N2CCCC2)S(=O)(=O)c2ccc(F)cc2)cc1` gave Mdm2-MdmX inh 12, PP5 inh 2, Calb FLC 5, PP1 inh -3, CSC inhib -9 and Beta apoptosis -6.

Screens deposited in PubChem by several laboratories.
